Assay results taken from PubChem BioAssay.

Assay: S6 kinase pathway phospho-S6 level changes – cell-based, A549, cytoblot, luminescence, serum-stimulated, primary screen (AID 1158);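 also: serum-stimulated A549 lung adenocarcinoma cells; signal is phosphorylated S6 detected by cytoblot immunostaining with HRP secondary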
Conditions: 5 h, higher = more signal

Going from `CC(c1ccccc1)C(O)C1C=CC2C(=O)N(C)C(=O)C2N1Nc1ccccc1` (stereo not given) to `Cc1ccc(C(C)CC(O)C2C=CC3C(=O)N(c4ccccc4)C(=O)C3N2Nc2ccccc2)o1` (stereo not given), the z-score rises from -0.945 to 2.07.

Going from `Cc1ccc(N2C(=O)c3ccccc3[C@@H](C(=O)NCCCN(C)C)[C@@H]2c2ccc(CO)cc2)nc1` to `COCCCNC(=O)[C@@H]1c2ccccc2C(=O)N(C(C)C)[C@H]1c1ccc(CO)cc1`, the z-score rises from -0.337 to 0.219.

First: CCCCC(CC)C(O)C1C=CC2C(=O)N(C)C(=O)C2N1Nc1ccccc1 (stereo not given)
Second: CCCCCCCCCCC(O)C1C=CC2C(=O)N(c3ccccc3)C(=O)C2N1Nc1ccc(C#N)cc1 (stereo not given)
The z-score of the first is higher: -0.778 for the first, -0.817 for the second.

Compared with `C=CCNC(=O)[C@@H]1[C@H]2C(=O)O[C@H](c3ccccc3)[C@H](c3ccccc3)N2[C@H](c2ccc(O)cc2)[C@@]12C(=O)N(C(=O)OCCOC)c1ccc(C#CC3=CCCCC3)cc12`, `COCCOC(=O)N1C(=O)[C@@]2(c3cc(C#CC4=CCCCC4)ccc31)[C@H](C(=O)Nc1nc3ccccc3s1)[C@H]1C(=O)O[C@H](c3ccccc3)[C@H](c3ccccc3)N1[C@@H]2c1ccc(O)cc1` is lower in z-score: 0.0229 for the first, -0.123 for the second.

Compared with `NCCCCCCNC(=O)[C@@H]1C[C@@H]2C(=O)N[C@@H](CCCCN)C(=O)N2[C@@H]1c1ccc(O)cc1`, `CC(C)C[C@@H]1NC(=O)[C@@H]2C[C@H](C(=O)NCCCCCCN)[C@H](c3cccc(OCCO)c3)N2C1=O` is lower in z-score: 0.0189 for the first, -0.256 for the second.

Going from `COCCOC(=O)N1C(=O)[C@@]2(c3cc(C#CC4(O)CCCCCC4)ccc31)[C@H](C(=O)N1CCc3cc(OC)c(OC)cc3C1)[C@H]1C(=O)O[C@H](c3ccccc3)[C@H](c3ccccc3)N1[C@@H]2c1ccc(OCCO)cc1` to `COCCOC(=O)N1C(=O)[C@@]2(c3cc(C#CC4=CCCCC4)ccc31)[C@H](c1ccccc1OCCO)N1[C@H](c3ccccc3)[C@H](c3ccccc3)OC(=O)[C@H]1[C@@H]2C(=O)N1CCN(c2ncccn2)CC1`, the z-score rises from 0.272 to 0.65.

Compared with `COC(=O)[C@@]1(Cc2ccc(OC)cc2)[C@H]2c3cc(C(=O)N(C)C)n(Cc4ccc(OC(F)(F)F)cc4)c3C[C@H]2CN1C(=O)c1ccccc1`, `COC(=O)[C@@]1(Cc2ccc(F)cc2)[C@H]2c3cc(C(=O)N4CCCC4)n(CCc4c[nH]c5ccccc45)c3C[C@H]2CN1C(=O)c1ccccc1` is higher in z-score: -1.19 for the first, -0.142 for the second.

First: CCCCCN1CC=CC23O[C@@H]4C=CCCOC(=O)C4[C@H]2C(=O)N(CCCCCCO)[C@@H]3C1=O (stereo not given in full)
Second: C[N+](C)(C)CCCCCCNC(=O)[C@@H]1C[C@@H]2C(=O)N3CCC[C@H]3C(=O)N2[C@@H]1c1ccc(O)cc1
The z-score of the first is higher: 1.59 for the first, -0.196 for the second.

Going from `NC(=O)[C@@]1(Cc2ccccc2)COC(c2ccc(OCCCO)cc2)=N1` to `[N-]=[N+]=Nc1ccccc1C[C@]1(C(=O)NCC(O)CO)COC(c2ccc(OCCCO)cc2)=N1` (stereo not given in full), the z-score rises from -0.468 to 0.575.

First: N#Cc1ccc(NN2C(C(O)c3ccc(Br)cc3)C=CC3C(=O)N(c4ccccc4)C(=O)C32)cc1 (stereo not given)
Second: O=C1NC(=O)C2C1C=CC(C(O)c1ccco1)N2Nc1ccc(Cl)cc1Cl (stereo not given)
The z-score of the first is higher: 0.717 for the first, -0.992 for the second.

Going from `CCOC(=O)C[C@H]1[C@H](OC(=O)c2ccccc2-c2ccccc2)[C@@H](NC(=O)c2ccc3ccccc3c2)c2cc(OCCCO)ccc2N1C(=O)c1ccccc1` to `C=CCC(OC(C)=O)[C@@H]1[C@@H](N(Cc2ccc(-c3ccccc3)cc2)C(=O)c2ccc(-c3ccccc3)cc2)c2cc(OCCCO)ccc2N1C(=O)c1ccc2ccccc2c1` (stereo not given in full), the z-score rises from -0.0193 to 0.6.

Going from `C=CCOC(=O)[C@@]1(Cc2ccccc2)C[C@H]2CO[C@H](c3ccc(OC)cc3)N2C1=O` to `COc1ccc(CCNC(=O)[C@@]2(c3ccc([N+](=O)[O-])cc3)CC(=O)N(C3CCCCC3)[C@@H]2c2ccc(CO)cc2)cc1`, the z-score rises from -0.673 to -0.112.

Going from `COC(=O)C1=CC(CCCO)=CC(c2cccs2)N(Cc2cccc(OC(F)(F)F)c2)C=C1C(=O)OC` (stereo not given) to `CCOC(=O)C1=C[C@@H](C(C)(C)C)N(S(=O)(=O)c2ccc(C)cc2)[C@H]1c1cccc2ccccc12`, the z-score falls from -0.344 to -0.674.

Going from `COc1cccc(C)c1NC(=O)O[C@H]1[C@H](OC(=O)Nc2ccc3c(c2)OCO3)[C@@H](OC(=O)Nc2ccc3c(c2)OCO3)[C@@H](OC)O[C@@H]1CO` to `COCCOC(=O)N1C(=O)[C@@]2(c3cc(C#CCNC(N)=O)ccc31)[C@H](C(N)=O)[C@H]1C(=O)O[C@H](c3ccccc3)[C@H](c3ccccc3)N1[C@@H]2c1ccccc1OCCO`, the z-score falls from -0.227 to -0.309.

First: Cc1ccc(F)cc1S(=O)(=O)N[C@@H]1CCN(Cc2ccc(Br)cc2)C1
Second: C=CC[C@@H](OC(=O)Nc1ccc(SC)cc1)c1ccc(O)c(F)c1
The z-score of the first is lower: -0.166 for the first, 0.42 for the second.

Compared with `C=CC[C@]1(C(=O)N2CCCCC2)N=C(c2ccc(OCCCO)cc2)O[C@H]1c1ccccc1CN=[N+]=[N-]`, `O=C(c1ccccc1)N1C(=O)[C@]2(Cc3ccccc31)N=C(c1ccc(OCCCO)cc1)O[C@@H]2c1ccccc1` is lower in z-score: 0.83 for the first, -0.203 for the second.

Compared with `COCC(=C=CC[C@H](O)c1ccc(CO)o1)CCO`, `O=C(O)[C@@H]1[C@@H]2C(=O)N(c3ccccc3)C(=O)[C@@H]2C[C@@H]1Sc1ccccc1` is higher in z-score: -0.992 for the first, -0.381 for the second.

With `O=C1CS(=O)(=O)C(c2cccc([N+](=O)[O-])c2)N1c1ccccc1` (stereo not given) the z-score was 1.93.
